Test results taken from PubChem BioAssay (NCATS).
Inconclusive results are not listed. Entries that show only a call come without a potency. The source made the active and inactive calls. Calls come from the whole dose curve; as a rule, active = well fitted inhibition curve with a large enough effect; inconclusive = small, poorly fitted or top-dose-only effect; inactive = no such curve, though single readings can be large or run the other way.

Experiment: Primary qHTS for inhibitors of La Crosse Virus (LACV) - induced cell death in SH-SY5Y cells (AID 1508616);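 note: top concentration of the series differs between compounds; higher means more rescue of cells from virus-induced death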
Details: SH-SY5Y LACV cytopathicity rescue, ATP luminescence, 6 d; series mostly up to 4.29 µM
Excerpt: Assay Provider: Karin Peterson Ph.D.
National Institute of Allergy and Infection Diseases, National Institute of Health
La Crosse Virus (LACV) is a California serogroup mosquito-borne arbovirus, family Peribunyaviridae, which is an endemic pathogen in North America and can induce a rare, life-threatening neurological disease in children. LACV was first isolated in the early 1960s, from a summer "rural encephalitis" case in La Crosse, Wisconsin, USA. Since then, LACV encephalitis cases have been found in more than twenty states, with most cases in the Mississippi and Ohio River basins. The life cycle of LACV is maintained between the vector, the eastern tree-hole mosquito Aedes triseriatus, and vertebrate hosts including eastern gray squirrels (Sciurus carolinensis) and chipmunks (Tamiasstriatus grinseus). […] Most LACV infections in humans are asymptomatic or induce mild clinical symptoms of fever, headache, lethargy and vomiting. However, in some cases LACV can cause severe neuroinvasive disease, including encephalitis, meningitis, and meningoencephalitis, requiring hospitalization. To date, there is neither a licensed vaccine nor a Food and Drug Administration (FDA) approved antiviral therapy available to prevent or treat LACV encephalitis. The primary treatment for viral encephalitis is palliative care due to the lack of therapeutics. In the current study, we conducted a screen of 4,096 FDA approved and bioactive small molecules against LACV, by screening for rescue of LACV-induced cell death in SH-SY5Y cells.
LACV-induced cytopathicity assay
SEQUENCE No. (1,2, 3, etc.); […] (e.g., Cells, Incubation, Reagent, etc.); VALUE and DESCRIPTION.
1. Reagent; 2 uL; Cell solution.
3. Compounds; 23nL; Compound library
4. Reagent; 12 uL; LACV virus
6. Reagent; 24 uL; ATPLite (PerkinElmer)
7. Time; 5 min; Room temperature
8. Detection; Luminescence; View
NOTES (numbers refer to sequence above)
1. Seed 6000 SH-SY5Y cells (ATCC CRL-2266) in 2 microL/well media (DMEM/F12 10% FBS, 1x L-Glutamine, 1x Pyruvate, 1x NEAA, 1x Pen/Strep) in 384-well assay plates (tissue culture treated, white, solid bottom).
2. Incubate at 37 degrees C with 5% CO2 for 24 hr.
3. Dispense 23 nL/well compounds in DMSO via pin transfer.
4. Dispense 12 microL/well of LACV (LACV/human/1978) in media at 0.01 MOI.
5. Incubate at for 6 days at 37C 5% CO2
6. Dispense 24 microL/well of ATPLite 1step Luminescence assay system (PerkinElmer).
7. Incubate for 5 min at room temperature.
8. Read luminescence signal (Viewlux plate reader, PerkinElmer). Data was normalized with DMSO control wells containing LACV as 0%, and DMSO control wells without virus as 100%.

Structure (SMILES) | Potency | activity change
NCCCC[C@H](N[C@@H](CCc1ccccc1)C(=O)O)C(=O)N1CCC[C@H]1C(=O)O | inactive | 
CC(C)(C(=O)c1cccnc1)c1cccnc1 | inactive | 
CCCCCCCCCCCCCCCC[N+](C)(C)CCN(Cc1ccc(OC)cc1)c1ncccn1 | inactive | 
CCn1cc(C(=O)O)c(=O)c2cnc(N3CCCC3)nc21 |  | -0.143% [at 0.858 µM] (inactive)
Oc1cc(O)c2c(c1)O[C@H](c1ccc(O)c(O)c1)[C@H](O)C2 | inactive | 
C[C@]12CC[C@@H]3c4ccc(O)cc4CC[C@H]3[C@@H]1C[C@@H](O)[C@@H]2O | inactive | 
CC(Cc1cccc(C(F)(F)F)c1)NCCOC(=O)c1ccccc1 (stereo not given) | inactive | 
C[C@]12CC[C@@H]3c4ccc(O)cc4CC[C@H]3[C@@H]1CC[C@@H]2O | inactive | 
CC(O)C(=O)O (stereo not given) | inactive | 
N[C@@H](Cc1cnc[nH]1)C(=O)O | inactive | 
CC(=O)N/N=C/c1ccc([N+](=O)[O-])o1 | inactive | 
Oc1ccc(O)cc1 | inactive | 
Cc1ccc(C(=O)C(C)CN2CCCCC2)cc1 (stereo not given) | inactive | 
c1ccc(-c2ccc(C(c3ccccc3)n3ccnc3)cc2)cc1 (stereo not given) | inactive | 
CCOC(=O)c1cccc(N)c1 | inactive | 
CCOc1ccc2nc3cc(N)ccc3c(N)c2c1 | inactive | 
O=C(COc1ccc(Cl)cc1)N1CCN(Cc2ccc3c(c2)OCO3)CC1 | inactive | 
CC(=O)O[C@H]1C[C@@H]2CC[C@@H]3[C@H](CC[C@@]4(C)[C@H]3C[C@H]([N+]3(C)CCCCC3)[C@@H]4OC(C)=O)[C@@]2(C)C[C@@H]1[N+]1(C)CCCCC1 | inactive | 
CC(C)COC(=O)OCN1C(=O)CN(CCN2CC(=O)N(COC(=O)OCC(C)C)C(=O)C2)CC1=O | inactive | 
NCCc1ccn[nH]1 | inactive | 

Structure (SMILES) | Potency | activity change
CN(C)CCOc1ccccc1Cc1ccccc1 | inactive | 
CCOC(=O)n1ccn(C)c1=S | inactive | 
Cc1nc2n(c(=O)c1CCN1CCC(c3noc4cc(F)ccc34)CC1)CCC[C@H]2O | inactive | 
O=C(CCN1CCC(c2ccccc2)C1)c1ccc2c(c1)OCCO2 (stereo not given) | inactive | 
CCCCCCCCCCCCCCCC[N+](C)(C)CC | inactive | 
CN1CCCC(CC2c3ccccc3Sc3ccccc32)C1 (stereo not given) | inactive | 
Cc1cc(O)c(C(C)C)cc1Cl | inactive | 
CN(C)C(=S)SC(=S)N(C)C | inactive | 
CC1=C(C(=O)O)N2C(=O)[C@@H](NC(=O)[C@H](N)c3ccc(O)cc3)[C@H]2SC1 | inactive | 
C=CCc1ccc(O)c(OC)c1 | inactive | 
C1CCc2nnnn2CC1 | inactive | 
CC(=O)OCC(=O)[C@@]1(O)[C@H](C)C[C@H]2[C@@H]3CCC4=CC(=O)C=C[C@]4(C)[C@@]3(F)[C@@H](O)C[C@@]21C | inactive | 
CCCSS/C(CCO)=C(\C)N(C=O)Cc1cnc(C)nc1N | inactive | 
C[C@]12CC[C@H]3[C@@H](CCC4=CC(=O)CC[C@@]43C)[C@@H]1CC[C@@H]2C(=O)CO | inactive | 
O=C(O)c1cc2cc(Cc3cccnc3)ccc2o1 | inactive | 
NC(CO)(CO)CO | inactive | 
CC(Cc1ccccc1)(NC(=O)CN)c1ccccc1 (stereo not given) | inactive | 
CCN(CC)CCOc1ccc(C(O)(Cc2ccc(Cl)cc2)c2ccc(C)cc2)cc1 (stereo not given) | inactive | 
CC(=O)OCC(=O)[C@@]12OC(C)(C)O[C@@H]1C[C@H]1[C@@H]3C[C@H](F)C4=CC(=O)C=C[C@]4(C)[C@@]3(F)[C@@H](O)C[C@@]12C | inactive | 
C#C[C@]1(O)CC[C@H]2[C@@H]3CCC4=CC(=O)CC[C@@H]4[C@H]3CC[C@@]21C | inactive | 
